Source: PubChem BioAssay AID1508600 (Functional Genomics Laboratory (NCATS/FGL), 2020)
About 3,700 (7%) of roughly 53,000 sequences were called active.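 How the source made its calls: active means gene knockdowns whose robust z-score for IL-1 alpha signal is at least 2 or at most -2, so actives lie on both sides; inactive means the rest.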 The entries come from a sample that favours actives as a whole.

Test: Components of the Cytosolic LPS Sensing Pathway: Gene Identification via Genome-wide siRNA Screen;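 further: robust z of the log signal after scaling to non-targeting control siRNA wells of the plate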
Conditions: RAW264.7 macrophages, IL-1a HTRF, actives lie on both sides, screened at 100 nM (by protocol), cells primed 5 h with Pam3CSK4 first
Method in brief: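 Mouse macrophage line RAW264.7 is transfected with siRNA (100 nM final), grown 48h, primed with TLR ligand Pam3CSK4 5 h and given intracellular LipidA 24 h. IL-1a in supernatant is read by HTRF and viability by luminescence.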

| Sequence | z-score |
| --- | --- |
| GCCCUAGUGUCUGAAAAAATT against Sfrp5 | 0.864 (inactive) |
| GGCUAUUGUACAACUUAUATT against Pafah1b2 | 2.1 (active) |
| GGUAUUUCAGAUAACCUGGTT against Bbs12 | 2.9 (active) |
| CGUGUAACACACGAUUAGATT against Myot | 0.587 (inactive) |
| GGCCAAGUGCACCAUCCUATT against Gng13 | -0.852 (inactive) |
| CGGGAAGCUAUCAUCAAAATT against Rgs13 | 0.12 (inactive) |
| CCUUUCCUACUCUGUACCCTT against Abcg1 | 2.22 (active) |
| CCUUCCUACAACAAGUGUGTT against Galnt1 | 2.02 (active) |
| CCUAUGGUAGAAAAAUACUTT against Fundc1 | -0.252 (inactive) |
| GCCUGUUCUAUGUUACUGGTT against Olfr320 | -1.99 (inactive) |
| GGACAAGGAACAGAGCCUUTT against Rnf183 | -1.27 (inactive) |
| GGCUCUAACAGCUACAUGUTT against Hspb7 | -2.21 (active) |
| GGUCUGUCUCCAGAUUGCUTT against Olfr56 | -1.73 (inactive) |
| GCUGGUGCUCUUCACCAUATT against Fbxw17 | -0.419 (inactive) |
| GGACUUGAAAGAUAAAUAGTT against Crx | 0.163 (inactive) |
| CCUCUAGACCGAAUGAAAATT against Zfyve16 | 0.472 (inactive) |
| CCGAAGGAUUGAAGAGCCUTT against Trnt1 | 0.746 (inactive) |
| GCUUACCUUGUUCUUAAAGTT against D2hgdh | -1.62 (inactive) |
| GGUAUUAUCUGCAUGGGCATT against Mkrn3 | 0.273 (inactive) |
| CCAUUUUAACCAAUGGUGUTT against Olfr572 | -1.06 (inactive) |
| GCUACAUGAUGUUCAUACUTT against Srpx | 0.38 (inactive) |
| GGACUUGUGAUUCAAGCAUTT against Rad23b | 0.525 (inactive) |
| CCUUGUACACGGAUUGAAUTT against Itga6 | -0.192 (inactive) |
| GUGACCUCAUCCAGAAAAUTT against Vmn1r190-ps | -0.613 (inactive) |
| GGAAGUGGUGGAACUCCUGTT against Tmem215 | -2.65 (active) |
| GGCUUUAAGAAUGUAUCGCTT against Dpp3 | -0.751 (inactive) |
| GCGCGCAGUGAACGAAAAATT against Mycn | 1.14 (inactive) |
| CGUCUAUCUUGGAUUACUATT against Dll1 | 2.11 (active) |
| GGACUUUCACAGACCACUUTT against Rgma | 0.999 (inactive) |
| GACCUGUUUUGUCUUUUGCTT against Ms4a4c | 1.34 (inactive) |
